Experimental data taken from PubChem BioAssay (NCI).
This is part of a sample that, as a whole, favours compounds with a hit. Of some 79,000 tested, about 15% had one in any assay. A number with no mark means an inactive call. The source made the active and inactive calls. No stated cut-off is given here; in the data, active means growth inhibition above about 70%; inactive means the rest.

Assay: NCI Yeast Anticancer Drug Screen. Data for the bub3 strain (AID 167)
Conditions: S. cerevisiae bub3 mutant strain, at 50.0 µM, stronger effect = higher value
Summary of the method: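 Compounds were applied to a genetically altered yeast strain carrying a cell-cycle control defect. Growth inhibition was scored against vehicle-treated controls.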
Compound `c1ccc(N2C3Sc4ncccc4C2Sc2ncccc23)cc1` has a growth inhibition of -1.05%.
In the case of `OC1(C(O)(c2ccc(-c3ccccc3)cc2)c2ccc(-c3ccccc3)cc2)CCCCC1`, the growth inhibition is reported as -26.4%.
For `COc1cc(/C=C2\SC(=S)N(/C=C(/C#N)C(=O)c3ccc4ccccc4c3)C2=O)cc(OC)c1OC`, the growth inhibition was 27.2%.
`O=C1CCN2C(=O)CCN12` showed a growth inhibition of 11%.
`CC(=O)Nc1c(C)ncn(-c2ccccc2)c1=O` showed a growth inhibition of -2.75%.
`CCNc1ncc2nc(CC(=O)OC)c(=O)n(CC)c2n1` showed a growth inhibition of 10.5%.
For `CC(=O)OC1C(C(O)CO)OC2OC(C)(C)OC21` (stereo not given), the growth inhibition was -59.5%.
In the case of `CC(C)=CCC/C(C)=C/CC/C(C)=C/C1CCC(=O)C1(C)C` (stereo not given), the growth inhibition is reported as -33.3%.
For `CCOc1ccccc1NC(=O)C(=O)C(c1ccccc1)S(=O)(=O)Cc1ccccc1` (stereo not given), the growth inhibition was -7.35%.
`Oc1ccc2ccccc2c1-c1c(OC(c2ccccc2)c2ccccc2)ccc2ccccc12` gave a growth inhibition of -4.65%.
With `NC(N)=N/N=C(\c1nc2ccc([N+](=O)[O-])cc2[nH]c1=O)C(O)c1ccc([N+](=O)[O-])cc1` (stereo not given) the growth inhibition was -6.7%.
`CCOC(=O)CC1C(C)C(C)NC(C)C1C` (stereo not given) showed a growth inhibition of 2.95%.
In the case of `O=C1CCCCC1N1CCCCC1` (stereo not given), the growth inhibition is reported as -1.3%.
For `CN(C)C(=O)c1cccnc1`, the growth inhibition was -18.2%.
For `CC(CCC(=O)O)[C@H]1CCC2[C@@H]3C(=O)C[C@@H]4CC(O)CC[C@]4(C)C3CC[C@@]21C` (stereo not given in full), the growth inhibition was 19.9%.
For `CCC(c1ccccc1)c1cc(C(C)(C)C)cc(C(C)(C)C)c1O` (stereo not given), the growth inhibition was 25.4%.
With `CC(=O)Nc1ccc(S(=O)(=O)O)nc1` the growth inhibition was 7.65%.
Work on `CCCCCCc1ccc2c3cccc4cccc(c5cccc1c52)c43` yielded a growth inhibition of -11.1%.
With `CCCCCCC(C)(O)C(C)O` (stereo not given) the growth inhibition was 12.2%.
`CN=C1SC(C)(C)NN1C` gave a growth inhibition of -6.4%.
`CCSC(SCC)C(NC(C)=O)C(O)C(O)COC(=O)c1ccccc1` (stereo not given) showed a growth inhibition of 1.35%.
In the case of `c1ccc(CSc2ccc3ccccc3c2)cc1`, the growth inhibition is reported as -4.1%.
With `COC(OC)c1cccnc1C` the growth inhibition was -23.5%.
In the case of `O=C(C(=O)c1cccc(Cl)c1)c1ccccc1`, the growth inhibition is reported as -15.2%.
`COc1ccc(C(CCl)(CCl)c2ccc(OC)c(C)c2)cc1C` gave a growth inhibition of 5.3%.
`CC(=O)C1=CN(Cc2ccccc2)C(O)CC1C(N)=O` (stereo not given) showed a growth inhibition of 16.1%.
In the case of `O=C(Nc1cc([N+](=O)[O-])ccc1F)Oc1ccc(OCc2ccccc2)cc1`, the growth inhibition is reported as -2.55%.
`CCOC(=O)c1ccc(NCc2nc3ccccc3nc2C)cc1` showed a growth inhibition of 1.95%.
`COC(=O)Nc1cccc(NC(=O)C(=O)O)c1` showed a growth inhibition of -4.7%.
With `O=C1c2ccccc2C(=O)N1/N=N/N1C(=O)c2ccccc2C1=O` the growth inhibition was 98.6% (active).
`OC1CCC(O)[C@H]2[C@@H]1[C@@H]1S[C@H]2c2ccccc21` (stereo not given in full) showed a growth inhibition of -10.3%.
`CC(C)(C)C(=O)CC(=O)C(C)(C)C.[Cu]` gave a growth inhibition of -26.4%.
Compound `O.O.[Cl][Pt+2][Cl].[NH-]CC1(C[NH-])CCCCC1` has a growth inhibition of 8.75%.
`COc1cccc(CC2C(=O)N=C(NC(C)=O)N2C)c1OC(C)=O` (stereo not given) gave a growth inhibition of -5.65%.
For `O=C(COc1cc(Cl)c(Cl)cc1Cl)Oc1ccccc1`, the growth inhibition was 8.5%.
Compound `COC(=O)/C=C(\C(=O)OC)C(C(=O)c1ccccc1)=P(c1ccccc1)(c1ccccc1)c1ccccc1` has a growth inhibition of 3.55%.
In the case of `CCCSc1ccc2c3c(cccc13)C(=O)OC2=O`, the growth inhibition is reported as 57.7%.
`O=S1(=O)c2ccc(cc2)N=CC=Nc2ccc1cc2` gave a growth inhibition of 14.3%.
Work on `CC1CCc2c(O)ccc(O)c21` (stereo not given) yielded a growth inhibition of -5%.
Compound `COc1ccc(OC2OC(CO)C(OCc3ccccc3)C(OCc3ccccc3)C2OCc2ccccc2)cc1` (stereo not given) has a growth inhibition of -33.6%.
